From PubChem
PNC inhibitor: High Content Assay for Compounds that inhibit the Assembly of the Perinucleolar Compartment; PC3M PTB-GFP, PNC prevalence imaging, 16 h; active compounds read low; 140,000 compounds, 3.1% hits; activity change (PNC), negative = inhibition, % at 10 µM; AID 2417, 2010;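 active means readout at or below -70, meaning at least 70% loss of cells showing the perinucleolar compartment, a nuclear body marking cancer cells; inconclusive means readout between -30 and a set limit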;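 further: plate controls were DMSO wells for no effect and camptothecin positive control wells for full effect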
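Compounds are pinned in duplicate onto adhered PC3M cells stably expressing GFP-tagged PTB and incubated 16 h at 37 C. Cells are then fixed, nuclei stained with Hoechst, and PNC-positive cells counted.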
12-hLO inh: qHTS Assay for Inhibitors of 12-hLO (12-human lipoxygenase). Polyunsaturated fatty acid lipoxygenase ALOX12 (Homo sapiens), P18054. purified 12-hLO, xylenol orange hydroperoxide absorbance. Potency, µM (doses to about 57.1 µM), without a hit: top-dose activity change, negative = inhibition, usual class: inhibitors. 150,000 compounds, 0.12% hits. AID 1452, 2008; further: potency means the concentration at half of the fitted maximal effect; nearly all actives have a fitted effect of over 55% in size
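Hydroperoxide output read as Fe(III)-xylenol orange absorbance, 573-to-405 nm ratio, after 30 min reaction with 40 uM arachidonic acid. Enzyme: 150 nM purified human 12hLO, 15 min compound preincubation; 25 mM Hepes pH 7.0, room temperature.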
ALDH1A1 inh: qHTS Assay for Inhibitors of Aldehyde Dehydrogenase 1 (ALDH1A1). Purified ALDH1A1, NADH fluorescence, propionaldehyde substrate. 220,000 compounds, 7.3% hits. AID 1030, 2008. Aldehyde dehydrogenase 1A1 (Homo sapiens), P00352. Potency, µM (top dose mostly 75.3 µM), for the others: at the highest dose activity, negative = inhibition, hits mostly inhibitors; active means well fitted inhibition curve with a large enough effect, not every such curve was filed as active; inconclusive means small, poorly fitted or top-dose-only effect, or another doubt; inactive means no such curve, though single readings can be large or run the other way;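 further: potency means the concentration at half of the fitted maximal effect; plate controls were no enzyme wells and a reference inhibitor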
HPGD block: qHTS Assay for Inhibitors of HPGD (15-Hydroxyprostaglandin Dehydrogenase) | 15-hydroxyprostaglandin dehydrogenase [NAD(+)] (Homo sapiens), P15428 | 150,000 compounds, 4.3% hits | purified HPGD, NADH fluorescence kinetic, PGE2 substrate | Potency, µM, for the others: at the top dose activity change, negative = inhibition, actives largely listed as inhibitors; active means well fitted inhibition curve with a large enough effect, not every such curve was filed as active; inconclusive means small, poorly fitted or top-dose-only effect, or another doubt; inactive means no such curve, though single readings can be large or run the other way; further: potency means the concentration at half of the fitted maximal effect
Target sequence (P15428 whole entry, looked up): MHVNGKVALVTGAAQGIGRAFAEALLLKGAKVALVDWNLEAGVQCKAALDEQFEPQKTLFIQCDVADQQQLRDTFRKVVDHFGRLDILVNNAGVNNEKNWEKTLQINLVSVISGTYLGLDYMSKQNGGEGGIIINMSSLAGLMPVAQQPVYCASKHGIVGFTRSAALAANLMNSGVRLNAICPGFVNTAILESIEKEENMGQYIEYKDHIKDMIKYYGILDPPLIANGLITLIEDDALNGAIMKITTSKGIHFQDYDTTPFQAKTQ
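20 nM HPGD preincubated 15 min at room temperature with compound in 50 mM Tris-HCl pH 8, 0.01% Tween 20. Started with 1 mM NAD+ and 30 uM prostaglandin E2; NADH fluorescence (360/450 nm) read 5 times over 30-s intervals, last minus first.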
IMPase inh: qHTS Assay for Identifying the Cell-Membrane Permeable IMPase Inhibitors. AID 901, 2007. CHO-M1 cells, IP1 accumulation, HTRF TR-FRET ratio. inhibition (IP1 accumulation), % at 46.1 µM. 120,000 tested, under 10 active. Inositol monophosphatase 1 (Rattus norvegicus), P97697; active means well fitted curve in the direction sought with a large enough effect in the signal ratio, not every such curve was filed as active; inconclusive means small, poorly fitted or top-dose-only effect, or a change in a side signal; inactive means no such curve, though single readings can be large or run the other way; the % refers to the signal ratio;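 further: cells stimulated with carbachol in lithium chloride buffer; plate controls were DMSO basal wells for no effect and reference inhibitor wells for full effect; higher means more IMPase inhibition seen as more IP1 and lower FRET ratio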
Target sequence (P97697 whole entry, looked up): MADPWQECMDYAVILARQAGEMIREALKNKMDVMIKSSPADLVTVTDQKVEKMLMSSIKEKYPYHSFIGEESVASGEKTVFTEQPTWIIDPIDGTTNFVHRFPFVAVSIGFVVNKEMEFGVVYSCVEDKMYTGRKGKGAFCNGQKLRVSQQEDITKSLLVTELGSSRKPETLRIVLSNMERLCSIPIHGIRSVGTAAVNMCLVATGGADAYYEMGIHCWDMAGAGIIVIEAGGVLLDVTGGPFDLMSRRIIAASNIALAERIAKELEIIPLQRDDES
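The IP-One HTRF competitive assay in carbachol-stimulated CHO-M1 cells quantifies cellular IP1. Compounds spanned up to 46 uM final, and activity is expressed as AC50 from concentration-response fits of the ratio and donor data.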
IMPase Li inh: qHTS Assay for Identifying the Cell-Membrane Permeable IMPase Inhibitors: Potentiation with Lithium; AID 1457, 2008; Potency, µM (highest dose often 59.4 µM), inactives show top-dose activity, negative = IMPase inhibition, hits mostly inhibitors; 210,000 compounds, 0.35% hits; CHO-M1 cells, IP1 TR-FRET (IP-One), carbachol + lithium;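 further: IP1 builds up when IMPase is blocked and the TR-FRET signal falls; potency means the concentration at half of the fitted maximal effect; plate controls were basal vehicle for no effect and high inhibitor control for full effect; nearly all actives have a fitted effect of over 50% in size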
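Test compounds were applied to CHO-M1 cells previously cultured for 16–30 h at 2000 per well. A small lithium amount accompanied them; after 30 min at 37C, IP1 was quantified by TR-FRET.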
Numbers without * were called inactive; ? = inconclusive; . = no result given; [ ] = remark or other dose. The list is not random: actives were taken first. Their share in the collection is about 11%. Unless noted, the call rests on the fitted dose curve; in most records, active means well fitted curve in the direction sought with a large enough effect; inconclusive means small, poorly fitted or top-dose-only effect, or another doubt; inactive means no such curve, though single readings can be large; an effect the other way counts as inactive or inconclusive. Unless noted, on the % scale 0 is the no-effect control and ±100 the full control effect.

SMILES	PNC inhibitor	12-hLO inh	ALDH1A1 inh	HPGD block	IMPase inh	IMPase Li inh
CCN1CCN(C(=O)c2ccc3c(c2)S(=O)(=O)c2ccccc2C3=O)CC1	.	.	7.94µM*	.	.	-12.7%
Cc1ccc(NC(=O)CSc2nnc(N)s2)c(C)c1	.	.	.	.	2.3	.
O=C1CCC(=O)N1OCCCOc1ccc(Br)cc1Cl	-11.3	-2.1%	-1.9%	17.8µM*	8.0	-1.0%
CC1(C)SC2C(NC(=O)C(N)c3ccccc3)C(=O)N2C1C(=O)O (configuration not stated)	.	1.3%	-2.7%	-24.8%	.	.
CCCOc1ccc(Cc2nc(N)nc(N)n2)cc1	-10.8	0.5%	2.8%	-12.3%	-9.4	-0.9%[38.3 µM]
CCCc1nc(SCC(=O)Nc2nc3c(s2)CCCC3)c2ccccc2n1	-2.5	-7.7%	?	-10.1%	-11.4	12.6µM*
Cc1ccc2[nH]c(=O)c(CN(Cc3ccc4c(c3)OCO4)Cc3nnnn3C3CCCC3)cc2c1	-22.8	-17.9%	20µM*	-26.8%	15.9	-0.8%[38.3 µM]
N#CCCn1c(Cl)nc2ccccc21	-86.0*	-0.3%	-4.8%	-7.2%	-1.3	-6.8%[38.3 µM]
CC/C=C\C[C@H](O)/C=C/C=C\C/C=C\C/C=C\CCCC(=O)O	.	5.3%	3.8%	-5.1%	.	7.5%
CCCCNC(C(=O)Nc1ccc(Cl)c([N+](=O)[O-])c1)c1ccccc1 (configuration not stated)	54.3	-0.5%	5.01µM*	-3.3%	6.3	3.6%
O=C(N/N=C\c1cc(Br)cs1)C1COc2ccccc2O1 (configuration not stated)	-27.5	-10.1%	20µM*	-8.3%	3.9	-13.7%[38.3 µM]
CCC(Cl)CC(Cl)C(Cl)C(Cl)C(Cl)C(C)Cl (configuration not stated)	.	-2.7%	?	-6.0%	.	8.3%
OCC(O)/C=N/Nc1nc(N2CCCCC2)nc(N2CCCCC2)n1 (configuration not stated)	.	.	2.6%	.	.	6.6%
CC(C)n1c(=O)[nH][nH]c1=S	.	.	0.794µM*	.	.	.
Cc1cc(O)ccc1N=Cc1c(C(F)(F)F)[nH][nH]c1=O	.	.	?	.	.	0.1%
CCOC(=O)C1=C(N)OC(CCl)=C(C#N)C1c1ccsc1 (configuration not stated)	-12.1	6.4%	7.94µM*	-6.4%	.	-1.9%
O=C(c1cccc(F)c1)N1CCC2(CCN(Cc3ccccc3)CC2)CC1	.	3.4%	-2.0%	-4.1%	.	22.1%
CC(C)CCn1c(O)c(N=NC(=O)c2ccco2)c2ccccc21	-9.7	-1.6%	2.0%	-16.8%	.	11.6%
O=C(Nc1ccc(Cl)cc1)N1CCN(c2ccccc2)CC1	?	-4.0%	1.6%	4.7%	-0.7	1.8%
Cc1ccc(-n2c(C)cc(C(=O)CSc3nncs3)c2C)cc1	?	-13.0%	5.5%	25.1µM*	11.2	9.6%[38.3 µM]
Cc1cccc2nc(=S)n(C(=O)c3ccco3)n12	?	13.2%	4.74µM*	?	-1.8	28.7%[38.3 µM]
Cc1ccc(CN2CCN(Cc3ccc(C)o3)[C@@H](C)C2)o1	.	-1.5%[11.4 µM]	5.2%[13.5 µM]	-6.2%	.	14.5%
CCCCCNC(=O)c1ccccc1SC	-4.1	-3.9%	8.4%	14.1µM*	-3.1	25.8%[38.3 µM]
CC(C)(Oc1ccc(Cl)cc1)C(=O)NCc1ccncc1	-9.2	0.0%	-1.2%	1.6%	29.9	-1.7%
COc1ccc(CCNC(=O)Cc2ccc(OC)c(OC)c2)cc1OC	.	.	1.0%	.	.	1.7%
SMILES	PNC inhibitor	12-hLO inh	ALDH1A1 inh	HPGD block	IMPase inh	IMPase Li inh
O=C(c1ccc(F)cc1)c1ccc(N2CCCC2)cc1	34.5	-19.8%	20µM*	28.2µM*	4.7	28.8%[38.3 µM]
CC(=O)Nc1cccc(NC(=O)Cn2cnc3c2c(=O)n(C)c(=O)n3C)c1	.	.	.	.	2.2	.
Cc1cc(C)c(C(=O)COc2cccnc2[N+](=O)[O-])cc1C	20.8	-4.3%	1.58µM*	-19.4%	6.4	26.7%[38.3 µM]
CCOC(=O)CC(C(=O)OCC)C1CCCCC1=O (configuration not stated)	.	.	-7.4%	-8.4%	.	-7.4%
O=C(Nc1cccnc1)/C(N=Nc1cccnc1)=C(\O)c1ccccc1	-29.1	-3.8%	1.41µM*	-26.0%	-0.5	19.3%
CC(=O)N1CCN(C(=O)CC2OC(=O)c3ccccc32)CC1 (configuration not stated)	7.3	-5.2%	5.01µM*	?	1.6	10.1%[38.3 µM]
Cc1c(Cl)cc(C(C)(C)C)c(O)c1Cc1c(C)c(Cl)cc(C(C)(C)C)c1O	.	-5.0%[11.4 µM]	2.6%[13.5 µM]	-0.8%	.	2.8%
Cc1ccc(NC(=S)NCc2ccccc2)cc1[N+](=O)[O-]	7.0	-29.4%	-13.3%	12.6µM*	4.1	4.7%
CCOC(=O)CCNCC1COc2ccccc2O1 (configuration not stated)	-92.5*	4.9%	6.5%	-4.2%	2.1[1.84 µM]	9.5%[38.3 µM]
N#C/C(=C\c1cc2ccccc2nc1N1CCOCC1)C(=O)Nc1ccc(N2CCOCC2)cc1	?	-3.0%	-11.6%	-20.9%	.	4.1%
Nc1nc(-c2ccc3ccccc3c2)c(C2(O)C(=O)Nc3c(Br)cc(F)cc32)s1 (configuration not stated)	-15.3	3.3%	?	-4.4%	0.4	3.9%[38.3 µM]
Cc1cc(Br)cc2c(C(=O)OCC(=O)c3ccccc3)cc(-c3ccccc3)nc12	.	.	.	.	-5.7	.
Cc1nc2c(OCc3ccccc3)cccn2c1CC#N	.	-5.1%	11.9%	-19.0%	2.3	11.8%
CC(C)CNC(=S)NC(=O)c1ccccc1Cl	-134.0*	-6.9%	-5.6%	-7.6%	.	-9.8%
Nc1ncnc2nc(-c3ccc(N4CCOCC4)nc3)cc(-c3cccc(Br)c3)c12	.	-3.0%	?	?	.	-21.0%
Cc1c(NC(=O)c2ccc3c(c2)C(=O)N(CC2CCCO2)C3=O)cccc1C(=O)O (configuration not stated)	-81.3*	2.7%	?	-4.5%	0.5	14.7%[38.3 µM]
CC1CCN(C(=O)c2scc3c2OCCO3)CC1	-23.3	-4.7%	-2.0%	15.8µM*	-2.6	-9.2%[38.3 µM]
